This passage reports INHIBITION results from ChEMBL document CHEMBL4513216, “Probing the Open Global Health Chemical Diversity Library for Multistage-Active Starting Points for Next-Generation Antimalarials” (ACS Infect Dis, 2020).

The structures appear in SMILES notation. In all, about 69,000 compounds went through this assay and about 8,600 (12%) showed an effect of 50% or more. The sample as a whole holds a higher share of strong results than the screen did.

The assay concerns Plasmodium berghei. Nature of the assay: Screen against P. berghei liver stage (PbLuc), transformed with Luciferase, at 10uM. It is filed as functional, HepG2. The conditions noted are these: tested at 10 uM.
As to `COCCN1CC[C@@H]2O[C@@H](COCC(=O)N3CCCC3)CC[C@@H]21`, the INHIBITION amounted to -23.2%.
Next, `COc1cccc(-c2n[nH]cc2C(=O)NC(C)CC(=O)O)c1` (stereo not given): 42.3%.
Next, `COCc1ccc(C(=O)NCCCNc2ccc(C(F)(F)F)cn2)cc1`: 24.15%; `NC(=O)CNC(c1ccccc1)c1ccc(OC(F)F)cc1` (stereo not given): -11.9%.
For the compound `CN1CC2(CCN(Cc3ncc[nH]3)CC2)CC1=O`, the INHIBITION stood at 53.7%.
The value for `CC(=O)Nc1nc(CS(=O)(=O)Cc2ccccc2)cs1` was 55.4%; that for `CCOC(=O)NC1CCCN(Cc2ccc(-n3cncn3)c(C)c2)C1` (stereo not given) was -1.35%.
Next, `CCCn1nccc1NC(=O)CN1CCC[C@H]1CO`: -72.2%; `CN(Cc1cccnc1)C1CC2(CCN(C(=O)c3cscn3)CC2)C1`: -18.5%.
For `Cc1csc(CN(C)CCOc2ccccc2)n1`, the INHIBITION is -4.23%.
The value for `Cc1cc(N2CCC3(CCCN(CCO)C3=O)C2)nc2cc(Cl)ccc12` (stereo not given) was 16.1%; that for `COCc1nc2cc(NCc3ccc(C)o3)ccc2o1` was 11.8%; that for `CCOc1ccccc1OCCN(C)Cc1nccn1C` was 20.5%.
The value for `CC1CN(C(=O)CN(Cc2ccco2)Cc2cccs2)CCO1` (stereo not given) was -19.9%; that for `Cc1cc(CNCC2CNc3ccnn3C2)no1` (stereo not given) was 31%; that for `O=C(NCCC(=O)N1CCCc2ccccc21)c1c(O)cc(F)cc1F` was 73.9%.
The value for `CCc1nc2n(n1)CC(NCc1nc3ccccc3nc1C)CC2` (stereo not given) was 53.3%; that for `CC(=O)Nc1nc(C(=O)N2CCCC(n3ccnc3C)C2)cs1` (stereo not given) was 0.411%.
On to `CC(CO)Nc1ccc(-c2nc(Cc3ccc(F)cc3)no2)cn1` (stereo not given), for which the INHIBITION worked out at -37.6%.
The value for `Cc1cccc(N2CCc3ncnc(C4CC4)c3CC2)n1` was -11.6%; that for `COCC1CC2(CCN(c3cccc(C)n3)CC2)CN1C(C)C` (stereo not given) was 29.4%; that for `CC(C)N1CCO[C@H]2CN(Cc3cc[nH]n3)C[C@H]21` was 29.4%.
The value for `CN(C)S(=O)(=O)N1C[C@H]2CC[C@@H](C1)N(C/C=C/c1ccc(F)cc1)C2` was 30.7%.
The value for `c1cnc(N2CCCC3(CCN(Cc4ccsc4)C3)C2)nc1` (stereo not given) was 53.2%; that for `CC(=O)NCc1cc2n(n1)CCN(Cc1cccc(Cl)c1Cl)C2` was -26.8%; that for `Cn1cc(C(=O)N2CCCC(Cc3cnccn3)C2)cn1` (stereo not given) was -12.2%.
On to `CC(C)N1CC[C@H](c2nc3ccc(C(F)(F)F)cc3[nH]2)C1`, for which the INHIBITION stood at 30.3%.
The value for `COc1cccc(CN(C)S(=O)(=O)N2CCOCC2)c1` was 34.7%.
The value for `CN(C)S(=O)(=O)N1CCC(C(O)c2ccc(Cl)cc2)CC1` (stereo not given) was -9.8%; that for `CCCn1nnnc1COc1cc(OC)ccc1C(N)=O` was -15%; that for `Cc1n[nH]c(C)c1-c1c(C#N)c(N)nc2c1CCc1[nH]ccc1-2` was 39.7%.
Next, `CCN1CCN(CCCNC(=O)c2cc3ccc(C)cc3nc2C)CC1`: 37.2%; `Cc1nn(C)c2c(NCCn3cccn3)ncnc12`: -37.2%.
With `CC(=O)c1ccc(N2CCN(C(=O)c3cc(C(C)C)nn3C)CC2)cc1`, the INHIBITION is recorded as 36.3%.
The value for `O=C(O)C1CCCN(C(=O)CCn2ccc3c(Br)cccc32)C1` (stereo not given) was 34.2%.
Next, `COCC1CN(Cc2ccoc2)Cc2nn(CC3CC3)cc21` (stereo not given): 1.9%.
The value for `O=S(=O)(C1CC1)N1CCOC2(CCCN(c3cccc(F)c3)C2)C1` (stereo not given) was -57.1%.
As for `Cc1nnc(N2C[C@H](C(=O)NCC3CC3)[C@@H]3CCO[C@@H]3C2)s1`, the INHIBITION is given as -19.7%.
The value for `COc1ncnc(N)c1CNCCc1ccccc1` was 75.4%; that for `Cc1nc(C)c(C(=O)N2CCc3nnc(C4CCCCN4C)n3CC2)o1` (stereo not given) was -4.68%.
For the compound `Cc1nc(C(Cc2ccsc2)NC(=O)CCN2CCOCC2)sc1C` (stereo not given), the INHIBITION is given as -11.95%.
Turning to `Cc1nc(CN2CCCC(NCCOc3ccccc3C#N)C2)no1` (stereo not given), the INHIBITION is on record as 44.1%.
Next, `COc1c(CNCc2ccc(N3CCCC3)nc2)c(C(C)C)nn1C`: 7.95%; `O=C(CCn1ncc2ccccc21)N1CCCC(Cc2cccnc2)C1` (stereo not given): 53%; `NC(=O)C1CCN(C(=O)c2cccc(OCc3cscn3)c2)CC1`: 17.8%.
Regarding `C=C(C)C(=O)N1CCC(C(=O)c2cc(C)cnc2N)CC1`, the INHIBITION is 68.8%.
Next, `CCc1noc(C(C)N2CCN(CCN3CCCC3=O)CC2)n1` (stereo not given): -0.113%; `c1cnn(CCCO[C@@H]2CC[C@H]3[C@H]2OCCN3CC2CCOCC2)c1`: 26.3%.
For `CC1(C)CC(N(Cc2cccnc2)Cc2cccnc2)CC(C)(C)N1`, the INHIBITION came out at 64.9%.
Turning to `CC(Nc1ncnc2c1CCNCC2)c1nc2c(s1)CCCC2` (stereo not given), the INHIBITION is on record as 1.98%.
Consider `Cc1ccc(-c2noc(CN3CCc4nn(C)c(=O)cc4C3)n2)cc1`, for which the INHIBITION was -11.4%.
The value for `CC(C)N1CC2(CCC1=O)CCN(c1ccnc3ccccc13)CC2` was 20.5%; that for `O=C(NCC1CCCO1)c1nc2c(s1)CCCN2c1ncccn1` (stereo not given) was -4.32%; that for `COCCC(=O)Nc1cnn(COc2ccc(F)cc2Cl)c1` was 50.4%.
The value for `CC(Cn1cccn1)NCc1csc(-c2ncccn2)n1` (stereo not given) was -29.1%.
As to `Cn1cc(Cl)cc1C(=O)N1CCCN(Cc2ccccc2)CC1`, the INHIBITION is on record as 16.97%.
The value for `Cc1ncsc1C(=O)NCc1cccnc1N(C)CCc1ccccn1` was 52.5%.
With `COCC1c2c(cnn2C)CCN1C(=O)c1cscn1` (stereo not given), the INHIBITION is listed as 56.6%.
On to `CN(C1CCN(c2ccccn2)CC1)S(=O)(=O)c1ccc(F)cc1`, for which the INHIBITION is recorded as 8.13%.
Next, `O=C([C@@H]1COC[C@H]2CN(C3CCCC3)C[C@H]21)N1CCCO1`: 35.4%; `COc1cccc(CCN2C[C@H]3CCNCC[C@H]3S2(=O)=O)c1`: 24.6%; `Cc1nc(C)n(CC2CCCCN2CC(=O)Nc2cc(C)on2)n1` (stereo not given): 15.5%.
Next, `N#CCCN(CCC#N)C(=O)c1cccc(N2CCNC2=O)c1`: 46.1%.
In the case of `Cc1nccc([C@H]2C[C@@H]3CCN(C(=O)c4c(C)noc4C)C[C@H]3O2)n1`, the INHIBITION is -3.88%.
The value for `CC(=O)c1ccn(CC(=O)Nc2nn(CC3CC3)c3ccccc23)n1` was 71.9%; that for `O=C(CCSc1ccccc1F)NCc1cccnc1` was -0.514%; that for `Cc1ccc(O)c(CNC2CCc3nc(C(C)C)nn3C2)n1` (stereo not given) was 15.8%.
Next, `COCCN1CCOCC12CCN(c1ccc(C#N)cc1)CC2`: 49.7%.
Next, `CCc1noc(CN(C)Cc2ccc(N3CCCCC3)cc2)n1`: 61.8%.
Turning to `Cc1nn(C)c2cn(C(C)C(=O)NCc3ccncc3)nc12` (stereo not given), the INHIBITION amounted to 32.5%.
For the compound `CC(C)CN1CCS(=O)(=O)[C@@H]2CCN(S(=O)(=O)N(C)C)CC[C@@H]21`, the INHIBITION is listed as 20.1%.
Next, `COCCN1CCC12CCN(C(=O)c1ccc(C)nc1)C2` (stereo not given): 54.8%; `O=C1CSC(C(F)(F)F)c2c(O)nn(C3CCCC3)c2N1` (stereo not given): 13.1%.
With `O=C(O)CCNC(=O)Cc1csc(-c2cccc(Cl)c2)n1`, the INHIBITION is given as 25.1%.
Regarding `CCn1nc(C)c(CCNC(=O)c2cccc(-n3cccn3)c2)c1C`, the INHIBITION was 72.5%.
In the case of `Cn1cc(-c2ncc3c(c2C(=O)O)CCN(CC2CCOC2)C3)cn1` (stereo not given), the INHIBITION is listed as 17.7%.
On to `CCn1cc(C(=O)NCCc2nc(-c3ccc(C)cc3)n[nH]2)c(C)n1`, for which the INHIBITION was 12.8%.
For `CCCC(=O)NCc1cccc(C(=O)OC)c1`, the INHIBITION is given as 51.4%.
Next, `CCN(Cc1nonc1C)C(=O)Cn1nc(C(F)(F)F)cc1C`: 44.35%; `CCc1c(C)nn(CCNC(=O)c2cc(C3CC3)n[nH]2)c1C`: -40.7%; `CN1CCc2nc(C3CCCN(S(=O)(=O)N4CCCC4)C3)ncc2C1` (stereo not given): 23.325%.
The value for `COCCS(=O)(=O)Cc1csc(NC(C)=O)n1` was 21.8%; that for `COc1cccc(CC(=O)N2CCc3ncnc(C)c3CC2)c1` was 61.5%; that for `CC1CCN(S(=O)(=O)N2Cc3ccccc3C[C@H]2C(N)=O)CC1` was 43.2%.
Next, `CCN(CC)CCCNC(=O)c1nn(CC)cc1Cl`: 35.8%; `CCOc1ncccc1NC(=O)NCC(O)c1ccc(OC)cc1` (stereo not given): 44.1%; `COc1ccc(NC(=O)CSC(F)(F)F)cn1`: 66.7%.
In the case of `COCCN(CCOC)C(=O)c1ccoc1C`, the INHIBITION is on record as -0.551%.
Turning to `Cc1noc(C)c1CC(=O)N1CC[C@@](C)(O)[C@H](Oc2ccccc2)C1`, the INHIBITION is 41.55%.
Next, `Cc1ccc2nc(C)cc(NCCNS(=O)(=O)c3cccnc3)c2c1`: 39.7%; `CN(C)c1ncc(C(=O)N2C[C@H]3CC(Oc4ccccc4)C[C@H]3C2)cn1` (stereo not given in full): 2.35%.
Next, `CCc1nc2n(n1)CC(NCc1nc(-c3ccccn3)no1)CC2` (stereo not given): 4.45%.
The value for `Cc1cnn(C2CCCN(C(=O)c3cccc(-n4cnnn4)c3)C2)c1` (stereo not given) was 14.75%; that for `CCc1nnc(CNC2CCN(c3ncnc4c(C)csc34)CC2)s1` was 61.3%.
With `Cc1cc(=O)n(C)cc1NC(=O)Cc1ccc(C(F)(F)F)cc1`, the INHIBITION amounted to 11.7%.
Next, `CN(C)c1ccc(C(=O)N2CCC(c3cc4ncccc4[nH]3)CC2)cc1`: 57.7%; `Cc1ccc(NC2CCN(C(=O)CCc3nccs3)CC2)nn1`: -48.4%; `CC(O)CCN(C)C(=O)Nc1cc(F)cc(Br)c1` (stereo not given): 42.6%.
Next, `Cc1csc(N2CCCN(C(=O)c3ccsc3)CC2)n1`: -36.4%; `Cc1nn(C)c(C)c1C1CCCN1Cc1ccc(C(N)=O)cc1` (stereo not given): 13.3%.
The value for `Cc1cccc(CN2CCC(c3nccn3CC(N)=O)CC2)n1` was 58.3%.
In the case of `CC(=O)c1cccc(OC(C)C(=O)Nc2cnn(CCN(C)C)c2)c1` (stereo not given), the INHIBITION was 34.2%.
`O=S(=O)(c1cccs1)N1Cc2nc(COCC3CC3)oc2C1`: the INHIBITION is on record as 30.3%.
Next, `CN(CCC#N)C(=O)CN1CCCC1c1ccsc1` (stereo not given): 10.5%.
`CN(C)Cc1cccc(-c2cccnc2C(=O)NCc2cn(C)cn2)c1`: the INHIBITION is recorded as 51%.
For the compound `Cc1nc(CN2CC3(CCN(c4cnccn4)C3)CC2=O)cs1` (stereo not given), the INHIBITION was 35.8%.
The value for `O=C(c1ccncn1)N1C[C@H]2CCC[C@@]2(COCC2CCOCC2)C1` was 64.9%; that for `CCn1cc(NC(=O)NCc2ccc3c(c2)OCCO3)cn1` was 33%.
Consider `O=C(c1cc2c([nH]c1=O)CCC2)N1CCCC1c1ccccc1` (stereo not given), for which the INHIBITION is -19.7%.
Next, `CCCc1nc(N(C)Cc2cnc(NC)nc2)c2cnn(C)c2n1`: 58.7%.
